Data from the supplement of paper PMC11732987, “Enantioselective OTUD7B fragment discovery through chemoproteomics screening and high-throughput optimisation” (Communications Chemistry, 2025).

Experiments:
Assay in all cases: log2 ratio of Biotin-Ahx-Ub-VS probe labelling (fragment/DMSO); higher = less target engagement (more negative = stronger competition), active = hit call of the paper (q ≤ 0.05, log2 ratio ≤ -1)
Conditions in all cases: compound concentration: 200 uM; treatment time: 3 h
USP19 = molecular target: T1, USP19 (UniProt O94966)
T1 sequence (whole entry): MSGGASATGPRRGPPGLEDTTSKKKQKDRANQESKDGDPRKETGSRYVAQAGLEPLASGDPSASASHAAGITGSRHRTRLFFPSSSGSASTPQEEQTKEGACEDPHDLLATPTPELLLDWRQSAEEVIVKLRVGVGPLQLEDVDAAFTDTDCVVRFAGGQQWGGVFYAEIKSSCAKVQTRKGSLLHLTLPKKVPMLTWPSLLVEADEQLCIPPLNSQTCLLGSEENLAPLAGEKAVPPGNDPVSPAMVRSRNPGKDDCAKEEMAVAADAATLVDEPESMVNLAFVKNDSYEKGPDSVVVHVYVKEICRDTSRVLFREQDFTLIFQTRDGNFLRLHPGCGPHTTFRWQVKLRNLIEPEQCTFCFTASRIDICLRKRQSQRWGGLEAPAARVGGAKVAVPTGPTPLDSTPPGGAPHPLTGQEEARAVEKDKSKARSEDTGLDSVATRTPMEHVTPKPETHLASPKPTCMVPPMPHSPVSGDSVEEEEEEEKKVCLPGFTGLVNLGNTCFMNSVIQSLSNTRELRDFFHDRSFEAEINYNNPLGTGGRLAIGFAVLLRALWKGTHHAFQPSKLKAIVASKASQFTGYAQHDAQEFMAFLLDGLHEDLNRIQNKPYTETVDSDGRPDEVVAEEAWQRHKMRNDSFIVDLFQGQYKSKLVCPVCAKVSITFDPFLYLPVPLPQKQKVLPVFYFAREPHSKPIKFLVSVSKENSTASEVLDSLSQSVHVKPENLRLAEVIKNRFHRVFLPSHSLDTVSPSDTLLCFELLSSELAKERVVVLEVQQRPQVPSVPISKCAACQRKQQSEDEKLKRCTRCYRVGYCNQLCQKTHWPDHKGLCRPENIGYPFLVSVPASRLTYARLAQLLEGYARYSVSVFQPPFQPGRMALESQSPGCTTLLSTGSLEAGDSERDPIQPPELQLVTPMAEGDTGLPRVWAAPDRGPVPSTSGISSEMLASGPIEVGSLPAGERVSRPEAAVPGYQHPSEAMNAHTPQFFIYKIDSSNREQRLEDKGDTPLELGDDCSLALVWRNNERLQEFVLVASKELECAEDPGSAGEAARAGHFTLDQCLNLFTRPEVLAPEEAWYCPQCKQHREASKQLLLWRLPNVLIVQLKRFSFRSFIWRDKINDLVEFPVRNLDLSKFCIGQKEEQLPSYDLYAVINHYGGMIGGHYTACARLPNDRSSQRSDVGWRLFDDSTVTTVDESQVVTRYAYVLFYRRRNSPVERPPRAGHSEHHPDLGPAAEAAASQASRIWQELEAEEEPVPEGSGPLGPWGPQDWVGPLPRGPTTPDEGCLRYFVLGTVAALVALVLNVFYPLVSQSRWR
Procedure, shortened: (§1)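 HEK293T lysate, 495 µg per sample in Tris/CHAPS/IGEPAL buffer with protease inhibitors, was treated in triplicate with fragment at 200 µM or vehicle for 3 h and then with Biotin-Ahx-Ub-VS at 0.5 µM final for 1 h. Labelled DUBs were NeutrAvidin-enriched, digested with LysC and trypsin, and run by diaPASEF LC-MS/MS. Spectronaut label-free quantities were global-median-normalised, and values are average log2 fragment/vehicle ratios by unpaired t-test on proteins with ≥2 unique peptides.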

USP22 = molecular target: T2, USP22 (UniProt Q9UPT9)
T2 sequence (whole entry): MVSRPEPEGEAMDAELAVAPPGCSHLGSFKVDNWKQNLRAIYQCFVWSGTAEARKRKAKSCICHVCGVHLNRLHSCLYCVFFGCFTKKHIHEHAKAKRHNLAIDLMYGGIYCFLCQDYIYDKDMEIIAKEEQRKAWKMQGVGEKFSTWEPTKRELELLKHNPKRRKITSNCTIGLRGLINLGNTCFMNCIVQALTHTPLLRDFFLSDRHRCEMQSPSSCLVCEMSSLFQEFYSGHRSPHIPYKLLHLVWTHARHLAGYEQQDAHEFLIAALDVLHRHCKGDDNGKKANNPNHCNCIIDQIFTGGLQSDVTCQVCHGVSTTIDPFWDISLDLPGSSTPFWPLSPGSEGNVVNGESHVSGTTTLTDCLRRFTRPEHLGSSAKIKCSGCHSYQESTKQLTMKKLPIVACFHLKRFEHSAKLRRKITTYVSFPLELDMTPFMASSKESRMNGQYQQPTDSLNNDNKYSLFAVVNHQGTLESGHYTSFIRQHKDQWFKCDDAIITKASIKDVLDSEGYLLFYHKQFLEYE
Procedure, shortened: as §1

USP24 = USP24 (UniProt Q9UPU5)
Procedure, shortened: as §1

USP25 = molecular target: T3, USP25 (UniProt Q9UHP3)
T3 sequence (whole entry): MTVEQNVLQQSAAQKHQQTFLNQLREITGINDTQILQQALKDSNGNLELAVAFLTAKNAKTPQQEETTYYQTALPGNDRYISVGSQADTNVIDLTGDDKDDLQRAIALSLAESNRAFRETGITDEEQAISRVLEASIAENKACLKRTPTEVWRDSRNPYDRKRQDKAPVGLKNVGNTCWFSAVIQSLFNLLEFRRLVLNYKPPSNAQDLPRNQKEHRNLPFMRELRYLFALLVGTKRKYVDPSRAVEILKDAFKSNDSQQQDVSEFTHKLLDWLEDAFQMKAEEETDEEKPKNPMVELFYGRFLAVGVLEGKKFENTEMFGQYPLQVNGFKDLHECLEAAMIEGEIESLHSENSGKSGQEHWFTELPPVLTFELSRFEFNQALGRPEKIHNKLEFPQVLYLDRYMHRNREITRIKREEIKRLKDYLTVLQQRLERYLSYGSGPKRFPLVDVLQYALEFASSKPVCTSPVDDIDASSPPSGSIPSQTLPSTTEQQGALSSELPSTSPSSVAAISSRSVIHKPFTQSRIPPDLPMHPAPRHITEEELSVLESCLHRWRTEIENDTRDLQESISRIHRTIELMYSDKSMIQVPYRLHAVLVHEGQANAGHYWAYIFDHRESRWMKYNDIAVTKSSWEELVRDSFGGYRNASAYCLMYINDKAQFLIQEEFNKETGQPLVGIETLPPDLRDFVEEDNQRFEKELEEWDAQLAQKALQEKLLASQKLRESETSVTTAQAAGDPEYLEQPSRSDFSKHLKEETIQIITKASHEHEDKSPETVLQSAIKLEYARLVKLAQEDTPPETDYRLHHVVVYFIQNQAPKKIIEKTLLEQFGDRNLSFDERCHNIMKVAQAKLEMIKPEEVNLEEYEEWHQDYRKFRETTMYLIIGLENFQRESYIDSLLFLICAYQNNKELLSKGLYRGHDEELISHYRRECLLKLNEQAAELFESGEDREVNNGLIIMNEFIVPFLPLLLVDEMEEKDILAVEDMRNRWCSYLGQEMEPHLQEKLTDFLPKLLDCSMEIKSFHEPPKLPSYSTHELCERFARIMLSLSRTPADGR
Procedure, shortened: as §1

USP28 = molecular target: T4, USP28 (UniProt Q96RU2)
T4 sequence (whole entry): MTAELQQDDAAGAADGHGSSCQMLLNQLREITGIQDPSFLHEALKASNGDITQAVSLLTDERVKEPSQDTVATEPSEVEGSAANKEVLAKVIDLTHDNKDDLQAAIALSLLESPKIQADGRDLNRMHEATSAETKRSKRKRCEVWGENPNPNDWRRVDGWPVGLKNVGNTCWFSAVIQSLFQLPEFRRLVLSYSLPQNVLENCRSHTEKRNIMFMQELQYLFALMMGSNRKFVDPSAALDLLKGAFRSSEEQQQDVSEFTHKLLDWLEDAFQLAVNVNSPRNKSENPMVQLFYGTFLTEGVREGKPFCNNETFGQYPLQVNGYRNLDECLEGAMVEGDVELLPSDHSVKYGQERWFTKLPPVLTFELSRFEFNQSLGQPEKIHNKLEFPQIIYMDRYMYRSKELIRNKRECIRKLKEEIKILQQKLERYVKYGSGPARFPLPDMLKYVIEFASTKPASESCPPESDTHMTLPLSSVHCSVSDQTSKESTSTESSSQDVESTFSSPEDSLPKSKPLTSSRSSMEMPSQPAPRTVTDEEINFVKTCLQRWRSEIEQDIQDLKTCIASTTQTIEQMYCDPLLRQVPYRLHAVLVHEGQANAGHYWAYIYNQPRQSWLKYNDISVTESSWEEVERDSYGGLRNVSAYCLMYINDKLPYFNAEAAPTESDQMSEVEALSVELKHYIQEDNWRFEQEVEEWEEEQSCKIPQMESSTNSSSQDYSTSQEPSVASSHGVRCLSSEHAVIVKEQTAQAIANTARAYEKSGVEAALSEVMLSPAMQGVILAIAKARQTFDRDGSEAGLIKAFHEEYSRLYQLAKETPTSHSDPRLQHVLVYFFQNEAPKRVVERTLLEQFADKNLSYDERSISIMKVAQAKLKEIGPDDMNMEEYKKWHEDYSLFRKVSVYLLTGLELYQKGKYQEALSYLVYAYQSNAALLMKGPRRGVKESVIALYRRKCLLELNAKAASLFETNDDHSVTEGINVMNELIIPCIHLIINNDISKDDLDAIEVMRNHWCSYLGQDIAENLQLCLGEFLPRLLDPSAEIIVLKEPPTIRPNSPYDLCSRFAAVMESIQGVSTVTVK
Procedure, shortened: as §1

Measured: log2 ratio of Biotin-Ahx-Ub-VS probe labelling

Sequence of USP24 (Q9UPU5 whole entry): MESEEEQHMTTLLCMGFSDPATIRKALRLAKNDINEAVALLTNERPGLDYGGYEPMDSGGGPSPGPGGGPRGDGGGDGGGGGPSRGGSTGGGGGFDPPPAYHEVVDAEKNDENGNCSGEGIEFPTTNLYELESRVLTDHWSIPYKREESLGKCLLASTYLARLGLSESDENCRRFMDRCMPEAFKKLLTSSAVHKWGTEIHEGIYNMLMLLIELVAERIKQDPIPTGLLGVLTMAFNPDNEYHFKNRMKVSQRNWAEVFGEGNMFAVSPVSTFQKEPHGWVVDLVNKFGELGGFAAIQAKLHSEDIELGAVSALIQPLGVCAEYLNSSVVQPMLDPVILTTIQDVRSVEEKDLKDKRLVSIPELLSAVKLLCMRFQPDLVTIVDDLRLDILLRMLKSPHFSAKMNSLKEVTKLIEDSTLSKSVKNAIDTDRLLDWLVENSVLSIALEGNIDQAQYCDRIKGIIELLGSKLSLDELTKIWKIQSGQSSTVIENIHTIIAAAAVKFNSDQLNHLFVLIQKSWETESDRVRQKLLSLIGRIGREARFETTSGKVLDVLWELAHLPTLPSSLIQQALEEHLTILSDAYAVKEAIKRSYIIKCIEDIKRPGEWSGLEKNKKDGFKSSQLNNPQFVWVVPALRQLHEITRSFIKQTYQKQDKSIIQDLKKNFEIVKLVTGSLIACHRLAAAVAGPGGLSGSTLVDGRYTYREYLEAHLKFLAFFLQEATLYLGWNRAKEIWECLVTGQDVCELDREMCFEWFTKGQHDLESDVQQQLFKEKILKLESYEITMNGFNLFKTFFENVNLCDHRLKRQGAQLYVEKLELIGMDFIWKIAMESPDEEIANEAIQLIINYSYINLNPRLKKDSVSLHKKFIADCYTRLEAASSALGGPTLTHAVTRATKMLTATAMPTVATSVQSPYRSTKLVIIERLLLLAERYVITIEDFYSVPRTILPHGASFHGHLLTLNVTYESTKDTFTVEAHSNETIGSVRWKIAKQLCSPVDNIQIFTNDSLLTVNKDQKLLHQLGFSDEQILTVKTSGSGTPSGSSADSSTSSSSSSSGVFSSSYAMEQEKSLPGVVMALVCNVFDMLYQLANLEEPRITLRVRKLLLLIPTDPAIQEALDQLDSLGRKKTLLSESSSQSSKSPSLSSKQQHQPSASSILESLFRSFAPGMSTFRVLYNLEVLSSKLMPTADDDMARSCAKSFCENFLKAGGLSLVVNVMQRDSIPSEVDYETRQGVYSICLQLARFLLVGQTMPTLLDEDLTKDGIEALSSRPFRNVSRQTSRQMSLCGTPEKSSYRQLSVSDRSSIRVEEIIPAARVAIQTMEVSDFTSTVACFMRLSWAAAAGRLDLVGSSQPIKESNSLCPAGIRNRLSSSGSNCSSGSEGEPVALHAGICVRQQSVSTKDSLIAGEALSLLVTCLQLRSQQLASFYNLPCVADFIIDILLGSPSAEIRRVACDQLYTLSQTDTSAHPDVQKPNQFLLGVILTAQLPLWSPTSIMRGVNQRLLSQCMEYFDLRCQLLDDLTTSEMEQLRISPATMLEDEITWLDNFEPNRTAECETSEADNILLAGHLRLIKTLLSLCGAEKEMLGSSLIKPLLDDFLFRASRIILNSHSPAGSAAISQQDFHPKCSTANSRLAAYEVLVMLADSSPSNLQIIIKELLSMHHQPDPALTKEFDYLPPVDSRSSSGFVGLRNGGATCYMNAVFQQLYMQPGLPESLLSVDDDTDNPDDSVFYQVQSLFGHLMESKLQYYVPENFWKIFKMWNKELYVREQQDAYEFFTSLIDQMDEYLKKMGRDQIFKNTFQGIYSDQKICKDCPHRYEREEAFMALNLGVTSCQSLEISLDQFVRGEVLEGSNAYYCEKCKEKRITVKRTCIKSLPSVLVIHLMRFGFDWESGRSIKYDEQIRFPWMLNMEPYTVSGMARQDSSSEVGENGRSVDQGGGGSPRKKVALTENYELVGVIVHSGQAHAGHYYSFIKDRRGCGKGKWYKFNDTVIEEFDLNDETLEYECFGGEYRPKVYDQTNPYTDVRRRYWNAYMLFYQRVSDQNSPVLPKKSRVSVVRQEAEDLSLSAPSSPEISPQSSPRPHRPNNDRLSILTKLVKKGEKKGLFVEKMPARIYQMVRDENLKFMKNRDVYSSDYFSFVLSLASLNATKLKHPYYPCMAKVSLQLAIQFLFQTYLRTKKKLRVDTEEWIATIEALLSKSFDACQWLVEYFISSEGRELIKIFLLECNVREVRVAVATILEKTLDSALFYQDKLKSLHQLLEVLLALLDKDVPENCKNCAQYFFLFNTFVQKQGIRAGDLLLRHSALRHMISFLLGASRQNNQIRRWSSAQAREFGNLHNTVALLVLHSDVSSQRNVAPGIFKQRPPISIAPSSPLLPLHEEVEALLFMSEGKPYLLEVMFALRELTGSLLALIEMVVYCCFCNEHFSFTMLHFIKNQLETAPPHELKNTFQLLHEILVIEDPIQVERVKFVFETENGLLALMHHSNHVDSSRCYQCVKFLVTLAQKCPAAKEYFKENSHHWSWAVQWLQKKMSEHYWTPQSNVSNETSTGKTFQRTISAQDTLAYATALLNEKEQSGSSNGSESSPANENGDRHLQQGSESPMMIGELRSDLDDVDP

CS(=O)(=O)c1ccc(CNC(=O)CCl)cc1
inactive: USP19 -0.123 | USP22 -0.163 | USP24 -0.159 | USP25 -0.385 | USP28 -0.583
